High-throughput results (PubChem)
Sfp inh – inhibitors of Bacillus subtilis Sfp phosphopantetheinyl transferase. Q9F4F7. Biochemical Sfp PPTase activity, qHTS. Potency, µM, without a hit: largest response in the series, negative = inhibition, most hits filed as inhibitors. actives 3.5% (n = 310,000). AID 1490;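 further: the enzyme is Sfp with the accession as filed and its product quenches rhodamine fluorescence; potency means the concentration at half of the fitted maximal effect; 0% = enzyme reaction without inhibitor and -100% = no enzyme wells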
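Buffer: 50 mM Hepes-Na pH 7.6, 10 mM MgCl2, 0.01% Nonidet P-40, 0.01% BSA. Enzyme 15 nM, pre-exposed to compound 15 min; substrates then added and fluorescence change tracked over 30 min.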
Coupling enz – coupling enzyme interference in Giardia aldolase counter-screen; coupling enzyme system counterscreen, AmpLite Red fluorescence; actives 0.67% (n = 290,000); activity change, negative = inhibition, % at 58.2 µM, hits read low; AID 2472; in the data active means activity change below about -30%
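Counterscreen of the coupled detection system alone, without aldolase: glyceraldehyde-3-phosphate coupling enzymes plus AmpLite Red readout. Compounds at 57.5 uM final, 10 min RT preincubation, 20 min RT reaction, fluorescence 525/598 nm.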
ALDH1A1 block – inhibitors of human aldehyde dehydrogenase 1A1; Potency, µM (series often up to 75.3 µM), without a hit: top-dose activity, negative = inhibition, hits mostly inhibitors; Purified ALDH1A1, NADH fluorescence, propionaldehyde substrate; actives 7.3% (n = 220,000); P00352; active means well fitted inhibition curve with a large enough effect, not every such curve was filed as active; inconclusive means small, poorly fitted or top-dose-only effect, or another doubt; inactive means no such curve, though single readings can be large or run the other way;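 further: potency means the concentration at half of the fitted maximal effect; plate controls were no enzyme wells and a reference inhibitor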
NPSR antagonist – blocks cAMP signaling of the human neuropeptide S receptor; Q6W5P4; CHO-NPSR cells, cAMP TR-FRET, antagonist mode; Potency, µM (series often up to 38.3 µM), for inactives: at the highest dose activity change, negative = inhibition, most hits filed as inhibitors; actives 1% (n = 220,000); AID 1461; further: potency means the concentration at half of the fitted maximal effect; nearly all actives have a fitted effect of over 50% in size
RGS12 GoLoco inh – RGS12 GoLoco-Gai1 interaction inhibition | Gai1:RGS12 GoLoco peptide FP, rhodamine, 10 min | Potency, µM (series often up to 61.6 µM), inactives show top-dose activity, negative = inhibition, usual class: inhibitors | actives 0.44% (n = 230,000) | AID 880; active means well fitted inhibition curve with a large enough effect, not every such curve was filed as active; inactive means no such curve, though single readings can be large or run the other way; further: potency means the concentration at half of the fitted maximal effect; nearly all actives have a fitted effect of over 30% in size
Target sequence (P63096 whole entry, looked up): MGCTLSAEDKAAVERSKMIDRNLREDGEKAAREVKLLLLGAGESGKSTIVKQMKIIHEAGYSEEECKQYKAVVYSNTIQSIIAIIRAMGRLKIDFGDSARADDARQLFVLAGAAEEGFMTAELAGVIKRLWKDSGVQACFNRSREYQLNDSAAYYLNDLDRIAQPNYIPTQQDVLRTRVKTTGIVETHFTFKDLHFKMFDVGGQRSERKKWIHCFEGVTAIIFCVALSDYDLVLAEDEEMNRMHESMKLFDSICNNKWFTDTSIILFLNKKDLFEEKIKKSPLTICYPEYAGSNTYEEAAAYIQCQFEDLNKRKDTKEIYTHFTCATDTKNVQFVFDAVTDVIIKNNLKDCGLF
JMJD2E inh – JMJD2E (human) inhibition; actives 1.6% (n = 230,000); AID 2147; JMJD2E catalytic domain, FDH-coupled NADH fluorescence (FDH is formaldehyde dehydrogenase); B2RXH2; Potency, µM (highest dose often 57.1 µM), inactives show at the highest dose activity change, negative = inhibition, most hits filed as inhibitors; active means well fitted inhibition curve with a large enough effect, not every such curve was filed as active; inconclusive means small, poorly fitted or top-dose-only effect, or another doubt; inactive means no such curve, though single readings can be large or run the other way;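 further: potency means the concentration at half of the fitted maximal effect; 0% = wells with enzyme and -100% = buffer wells without enzyme; nearly all actives have a fitted effect of over 50% in size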
Target sequence (B2RXH2 1-337 limits assumed): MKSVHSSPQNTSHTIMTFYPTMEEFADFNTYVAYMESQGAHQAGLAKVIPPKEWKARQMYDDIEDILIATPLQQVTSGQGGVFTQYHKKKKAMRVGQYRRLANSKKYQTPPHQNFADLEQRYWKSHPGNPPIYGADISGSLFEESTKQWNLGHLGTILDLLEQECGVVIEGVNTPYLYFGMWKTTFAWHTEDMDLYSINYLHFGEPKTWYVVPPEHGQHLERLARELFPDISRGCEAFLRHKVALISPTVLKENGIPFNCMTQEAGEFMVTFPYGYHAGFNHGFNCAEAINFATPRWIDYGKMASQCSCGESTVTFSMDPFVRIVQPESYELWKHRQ
* marks the source's active call; other numbers are inactive results; i = inactive; ? = inconclusive; . = not tested or not shown; [ ] = another dose, or the depositor's remark. The list is not random: actives were taken first. Their share in the collection is about 8.5%. Unless noted, the call rests on the fitted dose curve; in most records, active means well fitted curve in the direction sought with a large enough effect; inconclusive means small, poorly fitted or top-dose-only effect, or another doubt; inactive means no such curve, though single readings can be large; an effect the other way counts as inactive or inconclusive. Unless noted, on the % scale 0 is the no-effect control and ±100 the full control effect.

SMILES | Sfp inh | Coupling enz | ALDH1A1 block | NPSR antagonist | RGS12 GoLoco inh | JMJD2E inh
CCSc1nc2sc3c(c2c(=O)n1CC)CCC3 | -6.8% | 6.1 | . | . | . | .
O=C(CSc1ccccc1F)NC(=O)NCc1ccco1 | 44.7µM* | 4.5 | -3.3% | 3.6% | 17.2% | -5.7%
COc1cccc(C(=S)N2CCCC2)c1OC | 50.1µM* | -1.9 | . | . | . | .
Cn1ncc(C(N)=O)c1NC(=S)NC(=O)c1ccc(Br)o1 | -86.6% | -0.6 | 7.94µM* | 7.9% | 9.1% | -3.5%
CCOC(=O)N1CCN(CCC(=O)Nc2cccc(Cl)c2C)CC1 | -5.2% | 0.5 | . | . | . | .
COc1ccc(S(=O)(=O)NCC2CCCN(C(=O)C3CCCC3)C2)cc1 (configuration not stated) | 16.7% | 5.5 | 3.55µM* | -4.7% | 15.3% | 8.9%
O=C(CC(=O)c1ccccc1)c1ccccc1 | -29.9% | -0.5 | -1.9% | . | 6.3% | ?
C=CCN=c1scc(-c2ccc(F)cc2)n1/N=C/c1ccccn1 | ? | -5.8 | -9.3% | 3.5% | -1.7% | 20.6%
O=C1C2=C(C(=O)c3ccccc31)C1O[C@](CCCCN3C(=O)c4ccccc4C3=O)(Cc3ccccc31)O2 | 12.2% | -20.4 | . | . | . | .
COc1cccc2c1OCC/C2=N\NC(=O)C(C)Oc1ccc([N+](=O)[O-])cc1 (configuration not stated) | 3.2% | 6.0 | ? | 19.0% | 17.2% | -21.7%
Cc1ccc(C(=O)C[n+]2ccc(-c3nnc4n3CCC4)cc2)cc1 | 11.7% | -3.6 | ? | 18.4% | 2.7% | ?
COCC(=O)N(Cc1cc2cc(OC)ccc2[nH]c1=O)c1ccccc1 | 0.0% | -7.6 | ? | -25.7%[46.1 µM] | -0.2% | ?
CC(=O)Nc1ccc(NS(=O)(=O)c2cccc3nonc23)cc1 | 17.4% | 3.0 | . | . | . | .
O=c1cc(N2CCCCC2)c(-c2ccccc2)nn1Cc1cccc(Cl)c1 | 35.5µM* | 4.5 | 22.4µM* | ? | 14.8% | 5.2%
COC(=O)c1cc(OC)nc(OC)c1 | 14.8% | 1.4 | ? | -22.7% | 2.1% | ?
CN(CC(=O)Nc1ccc([N+](=O)[O-])cc1Br)Cc1c(F)cccc1Cl | -1.3% | -1.3 | 10µM* | ? | 0.2% | 2.1%
O=C(NCCc1ccccn1)c1cccc(S(=O)(=O)N2CCc3ccccc32)c1 | -23.6% | -8.2 | 20µM* | -10.0% | 6.7% | -5.7%
Cc1cccc(OCC(=O)NCC(=O)N/N=C/c2ccccc2)c1 | 22.2% | -18.7 | . | . | . | .
CCN1C(=O)[C@H]2[C@H]3[C@H](O)[C@H](O)C/C(=N/OC[C@@H](O)COCc4ccco4)[C@H]3CC[C@@H]2C1=O | -2.4% | 0.3 | 11.9%[13.5 µM] | . | . | .
Cc1cc(C)nc(NS(=O)(=O)c2ccc(NC(=O)CN3C(=O)C4CC=CCC4C3=O)cc2)n1 (configuration not stated) | 9.6% | 7.8 | 31.6µM* | 6.7% | 6.0% | -5.1%
COc1ccc(NC(=O)c2nn(C)cc2[N+](=O)[O-])cc1 | 6.9% | -0.5 | 0.6% | -15.2% | -20.4% | 4.3%
C=CCn1c(=O)/c(=C/c2ccc(C)o2)s/c1=C(/C#N)C(=O)c1ccccc1 | ? | -21.0 | 0.708µM* | -26.0%[46.1 µM] | 73.1% | -15.0%
Cn1cnnc1SCC(=O)Nc1ccc2nc(SCc3ccccc3Cl)sc2c1 | -8.5% | 0.7 | 25.1µM* | -12.6%[46.1 µM] | 9.0% | 2.7%
CCOC(=O)C1CCN(C(=O)Nc2ccc3c(c2)nc(C)n3C)CC1 | 15.3% | -4.9 | -17.6% | -5.9%[46.1 µM] | -2.1% | ?
O=C(NC1CCCCC1)c1nn2c(C(F)(F)F)cc(-c3ccco3)nc2c1Br | 50.1µM* | 4.1 | 22.4µM* | -1.8%[46.1 µM] | 4.6% | 1.8%
SMILES | Sfp inh | Coupling enz | ALDH1A1 block | NPSR antagonist | RGS12 GoLoco inh | JMJD2E inh
N#Cc1ccccc1NC(=O)CNc1ccccc1N1CCCCC1 | -0.5% | 1.9 | 31.6µM* | -22.9%[46.1 µM] | 8.3% | 1.6%
Cn1cc(CN2CCC(n3nccc3NC(=O)CCOc3ccccc3)CC2)cn1 | 9.0% | 1.8 | . | . | . | .
CN(C)S(=O)(=O)c1ccc(Nc2nc(C3CC3)nc3c2nnn3Cc2ccccc2Cl)cc1 | 15.5% | 0.1 | ? | -38.9% | 10.6% | i
Cc1ccc(NC(=O)C(C)Sc2nnc(C)n2C)cc1 (configuration not stated) | 70.8µM* | 4.2 | . | . | . | .
O=C1CC(Nc2ccc(N3CCOCC3)cc2)C(=O)N1c1ccccc1F (configuration not stated) | 50.1µM* | -1.9 | 14.1µM* | -20.9%[46.1 µM] | -26.8% | 5.1%
CCc1ccc(C(C)NC(=O)Cn2cnc3c(=O)n(C)c(=O)n(C)c32)cc1 (configuration not stated) | 2.0% | 0.4 | 28.2µM* | -0.9%[46.1 µM] | 5.0% | 5.1%
CCC(c1nnc(SCc2nc3ccccc3s2)n1Cc1ccccc1)N(C)C (configuration not stated) | -14.7% | 3.0 | ? | -17.8%[46.1 µM] | 21.0% | -5.7%
CC1(C)c2ccccc2N2CC(=O)NC21/C=C/c1ccco1 (configuration not stated) | 3.16µM* | 2.6 | 1.2% | -12.9%[46.1 µM] | 37.7% | -20.8%
Cc1ccc(C(=O)CSc2nnnn2C(C)C)c(C)c1 | 1.8% | 3.4 | 28.2µM* | -8.1%[46.1 µM] | 5.0% | 5.8%
O=C(NC1CCCCC1)NC1C2CC3CC(C2)CC1C3 (configuration not stated) | 23.9% | -2.6 | . | . | . | .
Cc1ccc2nc(N3CCOCC3)c(C=O)c(=O)n2c1 | -17.1% | -10.4 | 25.1µM* | -20.3% | -6.0% | -8.4%
NS(=O)(=O)c1ccc(NCc2c(F)cccc2Cl)cc1 | 2.6% | -0.6 | -2.5% | -27.1%[46.1 µM] | 9.6% | -1.1%
O=C(CCSc1ccccc1)Nc1nc2c(s1)COc1ccccc1-2 | -29.7% | -1.6 | 14.1µM* | -9.7%[46.1 µM] | 8.0% | ?
CCOc1cccc(-c2nnc3n2N=C(c2cc(OC)ccc2OC)CS3)c1 | -16.1% | 0.4 | 28.2µM* | -19.3% | 10.2% | 1.5%
O=C(c1ccc(CS(=O)Cc2cccc(Cl)c2)o1)N1CCN(C2CCCCC2)CC1 (configuration not stated) | 9.8% | -5.4 | . | . | . | .
O=C(CC1S/C(=N\S(=O)(=O)c2ccccc2)N(c2ccccc2)C1=O)Nc1ccc(F)cc1 (configuration not stated) | 12.3% | -0.1 | 25.1µM* | -8.3% | 69.2% | -2.5%
CC(C)[C@@H](OCc1ccccc1)[C@H](C)/C=N\O[C@@H](C)c1cn([C@@H]2COC[C@@H]2O)nn1 | 1.2% | -1.0 | 8.3%[13.5 µM] | . | . | .
Cc1c(Cc2ccccc2)c(=O)oc2c(O)c(O)ccc12 | -22.2% | -18.2 | -5.4% | -11.1% | 13.0% | 3.16µM*
O=C(Nc1ccccc1C(=O)N1CCCCC1)c1cccs1 | 3.7% | . | . | . | . | .
CC1CCN(C(=O)c2ccc3c(Cl)c4c(nc3c2)CCCC4)CC1 | -11.5% | 1.5 | 4.47µM* | -5.9% | 2.4% | 5.5%
CC(C)c1ccc(OCCCCCN2CCOCC2)cc1 | ? | -0.3 | . | . | . | .
O=C(NCC1CCCO1)c1ccc2c(c1)C(=O)N(c1cccc([N+](=O)[O-])c1)C2=O (configuration not stated) | 2.6% | 2.2 | . | . | . | .
Cc1ccc(SCC(Cc2ccccc2)N2CCN(C)CCC2=O)cc1 (configuration not stated) | 21.3% | 1.1 | . | . | . | .
COC(=O)C/C=C/[C@@H](C)[C@H](OC)c1c(Br)ccc2c1OCO2 | 8.5% | 2.2 | 1.2% | . | -5.5% | 6.2%
